Our source for the inhibition values is ChEMBL document CHEMBL3433997, “St. Jude Leishmania screening dataset” (2016).

The first assay deals with Solute carrier family 2, facilitated glucose transporter member 1 (Homo sapiens) (UniProt P11166). The experiment in a line: ST_JUDE_LEISH: Cytotoxicity at 2uM final concentration against transgenic Leishmania Mexicana promastigotes LmGLUT1 that are glucose transport deficient and complemented with the human glucose transporter GLUT1. Activity is measured by DNA content using SYBR green in vitro. It is filed as functional.
Sequence of Solute carrier family 2, facilitated glucose transporter member 1 (Homo sapiens) (P11166 whole entry): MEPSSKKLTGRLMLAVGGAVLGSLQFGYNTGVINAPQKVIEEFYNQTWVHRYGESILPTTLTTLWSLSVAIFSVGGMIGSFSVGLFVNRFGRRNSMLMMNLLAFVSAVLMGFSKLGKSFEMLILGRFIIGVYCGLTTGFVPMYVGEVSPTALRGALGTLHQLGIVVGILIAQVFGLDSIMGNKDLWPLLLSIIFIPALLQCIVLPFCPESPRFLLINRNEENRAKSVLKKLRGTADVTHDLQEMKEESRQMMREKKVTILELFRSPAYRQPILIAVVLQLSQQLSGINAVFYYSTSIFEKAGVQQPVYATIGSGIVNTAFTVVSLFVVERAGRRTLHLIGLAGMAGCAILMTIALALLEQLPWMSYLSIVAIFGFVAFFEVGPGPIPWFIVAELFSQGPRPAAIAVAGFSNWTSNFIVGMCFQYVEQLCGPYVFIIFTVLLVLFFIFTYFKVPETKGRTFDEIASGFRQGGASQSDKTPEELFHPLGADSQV
In the case of `SC(=Nc1ccc2c(c1)OCCO2)NN=Cc1ccccn1`, the inhibition is -0.28%.

Consider `O=C(Nc1ccc(F)cc1)c1ccc(C(=O)NC2CCN(CC3CCCCC3)CC2)cc1`, for which the inhibition was determined as 19.2%.

Turning to `CN(C)CCN(C)Cc1ccc(-c2ccc3c(Nc4ccc(Oc5ccccn5)cc4)ccnc3c2)o1`, the inhibition was -2.89%.

As for `CC1=C(C(=O)Nc2ccccc2)C(c2ccc([N+](=O)[O-])cc2)n2ncc(C(=O)Nc3ccccc3)c2N1` (stereo not given), the inhibition was 14.2%.

In the case of `O=C(/C=C/c1ccc(Cl)c(Cl)c1)NCCC(CN1CCC(c2c[nH]c3ccccc23)CC1)c1ccccc1` (stereo not given), the inhibition stood at 2.74%.

Regarding `COc1cc(NC(=O)/C=C/c2ccccc2OC(F)(F)F)cc(OCCN2CCC(O)(c3ccccc3)CC2)c1`, the inhibition was found to be 7.57%.

As for `c1ccc(-c2ccc(-c3csc(Nc4ccncc4)n3)cc2)cc1`, the inhibition worked out at 0.44%.

As for `CCc1ccccc1N1CCN(CCCC(=O)c2ccc(NC(=O)c3ccc(Cl)cc3)cc2)CC1`, the inhibition was 3.6%.

On to `O=C(NCc1ccc(Cl)c(Cl)c1)c1cccc(C2CCCN(Cc3ccc4[nH]cnc4c3)C2)c1` (stereo not given), for which the inhibition was 0.36%.

Consider `Clc1ccc(Cl)c2[nH]c(CNCCCNc3nc4ccccc4[nH]3)cc12`, for which the inhibition was determined as 0.92%.

As to `COc1ccc(C(=O)CCC(=O)N(Cc2ccc(-c3ccc(CNCCc4ccc(S(C)(=O)=O)cc4)cn3)cc2)Cc2ccc3c(c2)OCO3)cc1F`, the inhibition turned out to be 1.12%.

Consider `Cc1nc(C(=O)N2CCCC[C@H]2CNC(=O)c2ccc(-c3ccc(N4CCCC4=O)cc3C)cc2)c(-c2ccc(F)cc2)s1`, for which the inhibition is -1.91%.

Take `CC(C)N1CCC(Oc2ccc(CN3CCN(C(c4ccccc4)c4ccc(Cl)cc4)CC3)cc2)CC1` (stereo not given): the inhibition turned out to be 6.88%.

With `CC(=O)Nc1ccc(C(=O)Nc2cccc(-c3cccc(-c4nc5cc(F)ccc5[nH]4)c3)c2)cn1`, the inhibition amounted to 7.97%.

`COc1cccc2c(NN=Cc3cccc(Cl)c3)cc(C)nc12`: the inhibition is -0.65%.

On to `NC1CCN(c2nc(NCCCc3ccc(O)cc3)nc(NCc3ccccc3-c3ccc(C(F)(F)F)cc3)n2)CC1`, for which the inhibition is 1.49%.

As for `Clc1ccc(OCCC2CCN(CCCCCCN3CCCCC3)CC2)cc1Cl`, the inhibition was 10.8%.

As to `CCCc1c(C(=O)Nc2ccc3c(c2)CCN(C2CCC2)CC3)cnn1-c1ccc(Cl)cc1`, the inhibition was 5.65%.

On to `Cc1sc(CNCCCNc2cc(=O)c3ccccc3[nH]2)cc1Br`, for which the inhibition amounted to 0.99%.

On to `COc1cccc(C23NC(=Nc4nc5ccccc5[nH]4)NC2(c2cccc(OC)c2)NC(=Nc2nc4ccccc4[nH]2)N3)c1` (stereo not given), for which the inhibition worked out at 6.07%.

As to `CCCc1cc(=O)[nH]c(-n2nc(C)cc2NC(=O)C(CC)c2ccccc2)n1` (stereo not given), the inhibition amounted to 35%.

For the compound `Cc1ccccc1C1CCN(C2CCC(NC(=O)/C=C/c3cc(F)cc(F)c3)CC2)CC1` (stereo not given), the inhibition was -1.34%.

As for `COc1c(C2CCN(CCCCNC(=O)c3ccc(C)c(-c4ccc(C(F)(F)F)cc4)c3)CC2)ccc2c1CCCC2`, the inhibition was -1.99%.

Consider `CCOc1cc(Cc2cnc(N)nc2N)cc(OCC)c1OCCCCC(=O)OC`, for which the inhibition amounted to 4.55%.

Regarding `COc1ccc(CNCc2cccc(-c3csc(-c4nc5ccccc5[nH]4)c3)c2)cc1`, the inhibition is -1.65%.

Take `Cc1c(C(=O)NCc2ccncc2)sc2nc(-c3cccc([N+](=O)[O-])c3)cn12`: the inhibition amounted to 0.53%.

Regarding `CC(C)C[C@H](NC(=O)c1ccc(OCCN2CCOCC2)cc1)C(=O)N[C@H](/C=N/N(C)C(=O)c1ccccc1)CCc1ccccc1`, the inhibition is 3.84%.

Turning to `O=C(/C=C/c1ccc(Cl)c(Cl)c1)NC1CCC(CN2CCC(c3nc4cccnc4[nH]3)CC2)CC1` (stereo not given), the inhibition was 1.77%.

With `CCOc1ccc(-c2nc(NC(=O)CS(=O)(=O)c3ccccc3)sc2C)cc1`, the inhibition stood at 2.75%.

Consider `CC(C)NCc1ccc(-c2ccc(NC(=O)c3ccc(Cl)cc3)cc2)cc1`, for which the inhibition was determined as 19.7%.

On to `OCCC1CCN(Cc2ccc(-c3ccc(-c4nc5ccccc5[nH]4)cc3)cc2)CC1`, for which the inhibition is 8.45%.

`C#CCOc1ccc(N2C(N)=NC(N)=NC2(C)C)cc1`: the inhibition worked out at 2.23%.

As to `COc1ccc(CNc2ccnc(-n3cnc4cc(C)c(C)cc43)n2)cc1Cl`, the inhibition was 4.37%.

Turning to `Cc1cccc2c(C(=O)NC3CCN(Cc4ccccc4)CC3)cc(-c3cccnc3)nc12`, the inhibition is 1.6%.

As for `COc1cc2c(cc1C(F)(F)F)N(C(=O)Nc1cc(F)cc(-c3cncnc3)c1)CC2`, the inhibition came to 11.6%.

For `CNCCNCc1ccc(-c2ccc(-c3nc4cccc(C)c4[nH]3)s2)cc1`, the inhibition amounted to 2.93%.

Take `O=C(Nc1ccc(-c2ccc(CN3CCNCC3)cc2)cc1)c1cccc(Cl)c1`: the inhibition is 107%.

Regarding `O=C(CCc1c[nH]cn1)Nc1ccc(-c2ccc(-c3nc4ccccc4[nH]3)cc2)cc1`, the inhibition was 19.3%.

In the case of `COc1cc2nccc(Nc3ccc(NC(=O)c4ccc(C)cc4)c(O)c3)c2cc1OC`, the inhibition was determined as 6.88%.

As for `Cc1cccc2nc(-c3ccc(-c4ccc(CN5CCC(N)C5)cc4)s3)[nH]c12` (stereo not given), the inhibition was -3.3%.

The next assay addresses Hexose transporter 1 (Plasmodium falciparum) (UniProt O97467). The experiment in a line: ST_JUDE_LEISH: Cytotoxicity at 2uM final concentration against transgenic Leishmania Mexicana promastigotes LmPfHT that are glucose transport deficient and complemented with the Plasmodium falciparum hexose transporter. Activity is measured by DNA content using SYBR green in vitro. It is filed as functional.
Regarding `SC(=Nc1ccc2c(c1)OCCO2)NN=Cc1ccccn1`, the inhibition is -0.16%.

With `O=C(Nc1ccc(F)cc1)c1ccc(C(=O)NC2CCN(CC3CCCCC3)CC2)cc1`, the inhibition was 16.6%.

As for `CN(C)CCN(C)Cc1ccc(-c2ccc3c(Nc4ccc(Oc5ccccn5)cc4)ccnc3c2)o1`, the inhibition is -0.77%.

Take `CC1=C(C(=O)Nc2ccccc2)C(c2ccc([N+](=O)[O-])cc2)n2ncc(C(=O)Nc3ccccc3)c2N1` (stereo not given): the inhibition was found to be 6.94%.

Turning to `O=C(/C=C/c1ccc(Cl)c(Cl)c1)NCCC(CN1CCC(c2c[nH]c3ccccc23)CC1)c1ccccc1` (stereo not given), the inhibition turned out to be 2.22%.

Regarding `COc1cc(NC(=O)/C=C/c2ccccc2OC(F)(F)F)cc(OCCN2CCC(O)(c3ccccc3)CC2)c1`, the inhibition stood at 5.55%.

In the case of `c1ccc(-c2ccc(-c3csc(Nc4ccncc4)n3)cc2)cc1`, the inhibition was 1.9%.

Take `CCc1ccccc1N1CCN(CCCC(=O)c2ccc(NC(=O)c3ccc(Cl)cc3)cc2)CC1`: the inhibition is 3.75%.

Consider `O=C(NCc1ccc(Cl)c(Cl)c1)c1cccc(C2CCCN(Cc3ccc4[nH]cnc4c3)C2)c1` (stereo not given), for which the inhibition amounted to 2.01%.

On to `Clc1ccc(Cl)c2[nH]c(CNCCCNc3nc4ccccc4[nH]3)cc12`, for which the inhibition worked out at 2.67%.

On to `COc1ccc(C(=O)CCC(=O)N(Cc2ccc(-c3ccc(CNCCc4ccc(S(C)(=O)=O)cc4)cn3)cc2)Cc2ccc3c(c2)OCO3)cc1F`, for which the inhibition is -0.05%.

As for `Cc1nc(C(=O)N2CCCC[C@H]2CNC(=O)c2ccc(-c3ccc(N4CCCC4=O)cc3C)cc2)c(-c2ccc(F)cc2)s1`, the inhibition is -0.31%.

As for `CC(C)N1CCC(Oc2ccc(CN3CCN(C(c4ccccc4)c4ccc(Cl)cc4)CC3)cc2)CC1` (stereo not given), the inhibition turned out to be 3.12%.

Regarding `CC(=O)Nc1ccc(C(=O)Nc2cccc(-c3cccc(-c4nc5cc(F)ccc5[nH]4)c3)c2)cn1`, the inhibition worked out at 10.8%.

As to `COc1cccc2c(NN=Cc3cccc(Cl)c3)cc(C)nc12`, the inhibition was found to be 0.14%.

Regarding `NC1CCN(c2nc(NCCCc3ccc(O)cc3)nc(NCc3ccccc3-c3ccc(C(F)(F)F)cc3)n2)CC1`, the inhibition came to 2.87%.

With `Clc1ccc(OCCC2CCN(CCCCCCN3CCCCC3)CC2)cc1Cl`, the inhibition turned out to be 4.99%.

As for `CCCc1c(C(=O)Nc2ccc3c(c2)CCN(C2CCC2)CC3)cnn1-c1ccc(Cl)cc1`, the inhibition amounted to 4.4%.

Take `Cc1sc(CNCCCNc2cc(=O)c3ccccc3[nH]2)cc1Br`: the inhibition was 0.97%.

As for `COc1cccc(C23NC(=Nc4nc5ccccc5[nH]4)NC2(c2cccc(OC)c2)NC(=Nc2nc4ccccc4[nH]2)N3)c1` (stereo not given), the inhibition stood at 4.74%.

As for `CCCc1cc(=O)[nH]c(-n2nc(C)cc2NC(=O)C(CC)c2ccccc2)n1` (stereo not given), the inhibition was found to be 38.3%.

For the compound `Cc1ccccc1C1CCN(C2CCC(NC(=O)/C=C/c3cc(F)cc(F)c3)CC2)CC1` (stereo not given), the inhibition is -0.51%.

Regarding `COc1c(C2CCN(CCCCNC(=O)c3ccc(C)c(-c4ccc(C(F)(F)F)cc4)c3)CC2)ccc2c1CCCC2`, the inhibition was -1.46%.

As for `CCOc1cc(Cc2cnc(N)nc2N)cc(OCC)c1OCCCCC(=O)OC`, the inhibition worked out at 0.23%.

Consider `COc1ccc(CNCc2cccc(-c3csc(-c4nc5ccccc5[nH]4)c3)c2)cc1`, for which the inhibition is -1.34%.

Turning to `Cc1c(C(=O)NCc2ccncc2)sc2nc(-c3cccc([N+](=O)[O-])c3)cn12`, the inhibition was -1.39%.

For the compound `CC(C)C[C@H](NC(=O)c1ccc(OCCN2CCOCC2)cc1)C(=O)N[C@H](/C=N/N(C)C(=O)c1ccccc1)CCc1ccccc1`, the inhibition was 8.34%.

For `O=C(/C=C/c1ccc(Cl)c(Cl)c1)NC1CCC(CN2CCC(c3nc4cccnc4[nH]3)CC2)CC1` (stereo not given), the inhibition came to 2.5%.

Turning to `CCOc1ccc(-c2nc(NC(=O)CS(=O)(=O)c3ccccc3)sc2C)cc1`, the inhibition is 2.62%.

Regarding `CC(C)NCc1ccc(-c2ccc(NC(=O)c3ccc(Cl)cc3)cc2)cc1`, the inhibition worked out at 16.2%.

With `OCCC1CCN(Cc2ccc(-c3ccc(-c4nc5ccccc5[nH]4)cc3)cc2)CC1`, the inhibition was determined as 5.85%.

Take `C#CCOc1ccc(N2C(N)=NC(N)=NC2(C)C)cc1`: the inhibition came to 1.16%.

For `COc1ccc(CNc2ccnc(-n3cnc4cc(C)c(C)cc43)n2)cc1Cl`, the inhibition came to 3.69%.

Turning to `Cc1cccc2c(C(=O)NC3CCN(Cc4ccccc4)CC3)cc(-c3cccnc3)nc12`, the inhibition amounted to 1.08%.

Turning to `COc1cc2c(cc1C(F)(F)F)N(C(=O)Nc1cc(F)cc(-c3cncnc3)c1)CC2`, the inhibition came to 1.94%.

In the case of `CNCCNCc1ccc(-c2ccc(-c3nc4cccc(C)c4[nH]3)s2)cc1`, the inhibition was 2.48%.

With `O=C(Nc1ccc(-c2ccc(CN3CCNCC3)cc2)cc1)c1cccc(Cl)c1`, the inhibition is 104%.

For `O=C(CCc1c[nH]cn1)Nc1ccc(-c2ccc(-c3nc4ccccc4[nH]3)cc2)cc1`, the inhibition amounted to 16.7%.

Take `COc1cc2nccc(Nc3ccc(NC(=O)c4ccc(C)cc4)c(O)c3)c2cc1OC`: the inhibition came to 9.16%.

`Cc1cccc2nc(-c3ccc(-c4ccc(CN5CCC(N)C5)cc4)s3)[nH]c12` (stereo not given): the inhibition was determined as 0.94%.

The term inhibition denotes the drop in the measured response relative to a control, in per cent.
